The record followed here is the supplement of paper PMC10849652.

About 8,800 targets were measured; listed, in parts, are those with a hit and a random draw of the rest. About 0.5% of all pairs of compound and target were hits.

UniProt P04844, sequence (P04844 whole entry, looked up): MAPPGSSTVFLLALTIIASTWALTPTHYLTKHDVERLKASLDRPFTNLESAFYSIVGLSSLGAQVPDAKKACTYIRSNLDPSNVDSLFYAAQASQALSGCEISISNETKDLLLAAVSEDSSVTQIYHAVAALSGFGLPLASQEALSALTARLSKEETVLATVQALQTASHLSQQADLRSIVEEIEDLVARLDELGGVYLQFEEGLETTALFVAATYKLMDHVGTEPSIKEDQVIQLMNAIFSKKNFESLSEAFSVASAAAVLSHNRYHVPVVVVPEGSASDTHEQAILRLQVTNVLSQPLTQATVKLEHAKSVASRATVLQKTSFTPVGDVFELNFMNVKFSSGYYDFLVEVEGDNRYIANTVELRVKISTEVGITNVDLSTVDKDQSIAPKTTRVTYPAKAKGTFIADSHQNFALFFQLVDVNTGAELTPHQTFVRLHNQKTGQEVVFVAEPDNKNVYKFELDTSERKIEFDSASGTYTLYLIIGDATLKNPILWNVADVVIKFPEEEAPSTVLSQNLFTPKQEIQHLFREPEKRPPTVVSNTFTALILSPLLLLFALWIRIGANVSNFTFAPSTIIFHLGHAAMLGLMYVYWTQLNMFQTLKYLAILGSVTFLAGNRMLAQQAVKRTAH
UniProt Q5TBB1, sequence (Q5TBB1 whole entry, looked up): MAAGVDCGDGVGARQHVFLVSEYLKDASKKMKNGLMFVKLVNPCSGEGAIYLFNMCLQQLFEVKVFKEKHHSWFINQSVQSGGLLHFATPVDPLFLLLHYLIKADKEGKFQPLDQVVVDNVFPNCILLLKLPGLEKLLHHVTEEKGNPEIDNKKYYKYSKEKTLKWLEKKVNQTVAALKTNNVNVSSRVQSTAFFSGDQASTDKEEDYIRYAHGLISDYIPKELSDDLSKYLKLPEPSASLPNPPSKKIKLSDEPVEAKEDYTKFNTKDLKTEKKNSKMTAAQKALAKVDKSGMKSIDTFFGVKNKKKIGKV
UniProt Q00765, sequence (Q00765 whole entry, looked up): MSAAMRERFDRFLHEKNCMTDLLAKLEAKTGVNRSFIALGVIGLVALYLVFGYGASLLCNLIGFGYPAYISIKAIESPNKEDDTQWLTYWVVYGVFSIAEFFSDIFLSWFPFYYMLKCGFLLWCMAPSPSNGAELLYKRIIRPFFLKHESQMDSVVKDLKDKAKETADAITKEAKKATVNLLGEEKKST
UniProt Q9UPW6, sequence (Q9UPW6 whole entry, looked up): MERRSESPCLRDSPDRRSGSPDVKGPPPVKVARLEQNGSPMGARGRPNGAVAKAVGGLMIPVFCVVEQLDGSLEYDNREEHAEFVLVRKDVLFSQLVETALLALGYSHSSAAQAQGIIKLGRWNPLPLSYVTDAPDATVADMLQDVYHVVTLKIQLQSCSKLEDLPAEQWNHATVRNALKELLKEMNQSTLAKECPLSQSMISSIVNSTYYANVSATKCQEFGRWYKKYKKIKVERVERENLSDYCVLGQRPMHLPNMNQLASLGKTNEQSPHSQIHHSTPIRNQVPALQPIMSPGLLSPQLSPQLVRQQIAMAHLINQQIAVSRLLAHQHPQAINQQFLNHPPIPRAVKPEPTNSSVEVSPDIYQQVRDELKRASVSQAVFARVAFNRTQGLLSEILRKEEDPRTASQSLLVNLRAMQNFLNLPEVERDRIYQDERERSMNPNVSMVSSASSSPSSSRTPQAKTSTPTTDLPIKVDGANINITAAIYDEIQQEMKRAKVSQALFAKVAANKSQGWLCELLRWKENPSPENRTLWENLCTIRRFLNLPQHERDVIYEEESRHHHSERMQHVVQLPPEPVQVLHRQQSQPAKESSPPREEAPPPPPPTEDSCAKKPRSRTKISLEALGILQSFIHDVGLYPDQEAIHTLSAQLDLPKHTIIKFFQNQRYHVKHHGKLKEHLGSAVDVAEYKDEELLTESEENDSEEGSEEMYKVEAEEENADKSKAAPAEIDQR
UniProt Q96EE3, sequence (Q96EE3 whole entry, looked up): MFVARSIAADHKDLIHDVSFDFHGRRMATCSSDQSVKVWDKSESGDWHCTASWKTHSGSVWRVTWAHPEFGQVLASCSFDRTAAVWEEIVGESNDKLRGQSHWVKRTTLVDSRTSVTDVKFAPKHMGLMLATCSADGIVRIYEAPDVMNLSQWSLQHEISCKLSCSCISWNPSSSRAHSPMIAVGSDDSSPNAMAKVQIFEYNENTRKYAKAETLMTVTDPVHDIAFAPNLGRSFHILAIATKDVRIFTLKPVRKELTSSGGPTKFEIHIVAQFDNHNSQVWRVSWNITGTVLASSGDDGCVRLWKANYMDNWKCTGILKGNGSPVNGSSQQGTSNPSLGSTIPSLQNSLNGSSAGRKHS
UniProt P23921, sequence (P23921 whole entry, looked up): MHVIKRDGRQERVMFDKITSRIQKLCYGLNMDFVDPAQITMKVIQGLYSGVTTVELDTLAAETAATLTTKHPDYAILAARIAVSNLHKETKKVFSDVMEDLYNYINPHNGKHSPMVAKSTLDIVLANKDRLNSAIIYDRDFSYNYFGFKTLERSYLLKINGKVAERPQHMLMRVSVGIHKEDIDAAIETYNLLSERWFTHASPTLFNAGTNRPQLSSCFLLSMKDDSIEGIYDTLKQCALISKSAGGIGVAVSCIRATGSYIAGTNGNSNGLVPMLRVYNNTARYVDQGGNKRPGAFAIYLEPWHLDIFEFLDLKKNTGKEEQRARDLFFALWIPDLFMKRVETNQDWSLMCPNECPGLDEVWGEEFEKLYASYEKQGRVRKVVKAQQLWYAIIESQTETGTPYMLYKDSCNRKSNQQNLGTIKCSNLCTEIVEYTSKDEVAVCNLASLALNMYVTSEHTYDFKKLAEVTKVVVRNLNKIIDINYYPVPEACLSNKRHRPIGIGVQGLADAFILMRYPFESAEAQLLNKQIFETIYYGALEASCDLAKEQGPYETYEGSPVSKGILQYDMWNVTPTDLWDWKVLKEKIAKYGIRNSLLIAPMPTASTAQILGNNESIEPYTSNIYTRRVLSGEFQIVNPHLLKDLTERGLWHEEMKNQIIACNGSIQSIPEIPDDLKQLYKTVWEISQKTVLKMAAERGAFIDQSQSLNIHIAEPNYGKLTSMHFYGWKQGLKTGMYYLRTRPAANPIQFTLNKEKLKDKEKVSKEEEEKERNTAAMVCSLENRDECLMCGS
UniProt P51812, sequence (P51812 whole entry, looked up): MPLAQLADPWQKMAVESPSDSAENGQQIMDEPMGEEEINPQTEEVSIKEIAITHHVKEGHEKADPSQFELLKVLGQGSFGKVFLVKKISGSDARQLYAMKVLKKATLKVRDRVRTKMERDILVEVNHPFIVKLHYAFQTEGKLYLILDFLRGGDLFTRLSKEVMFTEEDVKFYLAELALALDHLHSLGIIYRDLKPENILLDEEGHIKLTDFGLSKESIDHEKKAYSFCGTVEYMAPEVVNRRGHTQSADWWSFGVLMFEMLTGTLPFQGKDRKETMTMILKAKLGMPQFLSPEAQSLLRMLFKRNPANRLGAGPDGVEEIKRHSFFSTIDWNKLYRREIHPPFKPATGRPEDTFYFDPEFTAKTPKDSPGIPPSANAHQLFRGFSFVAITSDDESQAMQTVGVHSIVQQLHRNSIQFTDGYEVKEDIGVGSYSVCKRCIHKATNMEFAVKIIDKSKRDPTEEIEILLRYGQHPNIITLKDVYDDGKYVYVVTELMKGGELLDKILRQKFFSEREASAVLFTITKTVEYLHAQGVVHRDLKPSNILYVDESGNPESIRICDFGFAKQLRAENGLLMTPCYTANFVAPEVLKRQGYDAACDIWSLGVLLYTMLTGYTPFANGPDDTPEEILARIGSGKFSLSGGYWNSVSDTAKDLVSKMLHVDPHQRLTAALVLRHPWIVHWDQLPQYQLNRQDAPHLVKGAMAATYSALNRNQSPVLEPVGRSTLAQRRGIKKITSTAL
UniProt Q9UL25, sequence (Q9UL25 whole entry, looked up): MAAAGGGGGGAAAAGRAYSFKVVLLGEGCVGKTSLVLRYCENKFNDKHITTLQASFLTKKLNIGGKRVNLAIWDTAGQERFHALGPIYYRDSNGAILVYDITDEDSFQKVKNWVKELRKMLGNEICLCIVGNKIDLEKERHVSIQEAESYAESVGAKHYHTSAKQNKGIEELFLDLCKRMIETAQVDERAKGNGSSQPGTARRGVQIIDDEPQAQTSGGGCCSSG
UniProt Q6UVJ0, sequence (Q6UVJ0 whole entry, looked up): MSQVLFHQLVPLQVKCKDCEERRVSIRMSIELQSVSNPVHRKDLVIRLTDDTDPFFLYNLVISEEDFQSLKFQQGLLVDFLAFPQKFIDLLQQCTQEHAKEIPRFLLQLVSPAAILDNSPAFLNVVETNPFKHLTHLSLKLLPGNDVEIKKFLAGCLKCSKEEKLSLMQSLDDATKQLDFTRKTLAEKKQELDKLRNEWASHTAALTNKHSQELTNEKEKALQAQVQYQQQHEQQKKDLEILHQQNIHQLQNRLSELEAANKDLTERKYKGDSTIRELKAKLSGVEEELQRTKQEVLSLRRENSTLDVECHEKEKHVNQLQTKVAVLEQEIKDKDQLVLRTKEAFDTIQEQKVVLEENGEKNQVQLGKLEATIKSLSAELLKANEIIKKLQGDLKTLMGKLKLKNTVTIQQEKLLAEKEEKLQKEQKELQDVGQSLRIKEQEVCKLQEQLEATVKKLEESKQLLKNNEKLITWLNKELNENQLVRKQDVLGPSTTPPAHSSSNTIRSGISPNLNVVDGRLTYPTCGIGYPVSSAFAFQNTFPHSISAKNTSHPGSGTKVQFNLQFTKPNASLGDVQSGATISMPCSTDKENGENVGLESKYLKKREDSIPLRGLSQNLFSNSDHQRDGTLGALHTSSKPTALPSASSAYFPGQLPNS
UniProt O15541, sequence (O15541 whole entry, looked up): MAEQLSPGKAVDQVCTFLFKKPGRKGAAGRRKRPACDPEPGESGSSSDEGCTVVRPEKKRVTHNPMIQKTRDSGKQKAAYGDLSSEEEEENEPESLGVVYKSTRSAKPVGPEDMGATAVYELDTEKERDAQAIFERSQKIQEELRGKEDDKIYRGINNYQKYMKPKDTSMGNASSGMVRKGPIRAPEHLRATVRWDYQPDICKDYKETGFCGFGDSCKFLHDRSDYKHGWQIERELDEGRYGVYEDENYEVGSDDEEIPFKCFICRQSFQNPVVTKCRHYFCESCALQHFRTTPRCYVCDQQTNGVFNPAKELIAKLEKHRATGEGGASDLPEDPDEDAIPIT

Compound in the assay: O=C(CCCCCCC(=O)Nc1ccccc1)NO [vorinostat]
Nature of the assay: log2 fold change, soluble protein after heating vs DMSO (PISA); higher = thermal stabilisation; K562 lysate, 10 uM; active = over 0.2 and 3.5 SD of the protein, either way, in both replicates (recomputed). In short, it runs like this: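 Soluble protein was defined as the supernatant remaining after 21,000xg for 90 min, following pooling of heated aliquots and adjustment to 0.5% NP-40 at 4°C. Before that, crude K562 extract at 1 mg/mL protein in PBS pH 7.4 with 1 mM MgCl2 was treated with 10 μM compound for 30 min and heated for 3 min across 48°C-58°C. Quantification used TMTpro 16plex LC-MS/MS with channel sums equalised, and values are log-two fold changes in thermal stability relative to solvent controls from duplicates.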
Take RTN4IP1 (UniProt Q8WWV3): the log2 fold change was -0.338 (active).

Take SATB2 (UniProt Q9UPW6): the log2 fold change is -0.347 (active).

Turning to RRAGA (UniProt Q7L523), the log2 fold change is 0.099 (inactive).

For RFC2 (UniProt P35250), the log2 fold change was -0.506 (active).

Turning to SASS6 (UniProt Q6UVJ0), the log2 fold change is -0.381 (active).

As to SEC16A isoform 5 (UniProt O15027), the log2 fold change is -0.281 (active).

As for SEH1L isoform 1 (UniProt Q96EE3), the log2 fold change is -0.001 (inactive).

For RECQL5 (UniProt O94762), the log2 fold change is -0.307 (active).

Turning to SAR1A (UniProt Q9NR31), the log2 fold change is 0.056 (inactive).

For RAP1GAP isoform 4 (UniProt P47736), the log2 fold change was -0.419 (active).

Turning to RNASEL (UniProt Q05823), the log2 fold change is -0.298 (active).

Consider RIOK3 (UniProt O14730), for which the log2 fold change is -0.605 (active).

With RRM1 (UniProt P23921), the log2 fold change is -0.227 (active).

As to RBBP8 isoform 2 (UniProt Q99708), the log2 fold change was 0.076 (inactive).

Take REEP5 (UniProt Q00765): the log2 fold change was 0.001 (inactive).

In the case of RAB21 (UniProt Q9UL25), the log2 fold change was -0.235 (inactive).

Turning to RDH14 (UniProt Q9HBH5), the log2 fold change is -0.318 (active).

Take SDHA (UniProt P31040): the log2 fold change is 0.058 (inactive).

With RABL3 (UniProt Q5HYI8), the log2 fold change is -0.126 (inactive).

On to RBMX (UniProt P38159), for which the log2 fold change was 0.065 (inactive).

Regarding RNASEH2B (UniProt Q5TBB1), the log2 fold change is -0.377 (active).

Consider RAC2 (UniProt P15153), for which the log2 fold change was -0.25 (active).

Turning to RPS6KA3 (UniProt P51812), the log2 fold change was -0.384 (inactive).

Take RNF113A (UniProt O15541): the log2 fold change is -0.02 (inactive).

Consider RCOR1 (UniProt Q9UKL0), for which the log2 fold change was -0.184 (inactive).

Take RBM4 (UniProt Q9BWF3): the log2 fold change was -0.172 (inactive).

Consider SBF1 isoform 4 (UniProt O95248), for which the log2 fold change was -0.377 (active).

For the target RBSN (UniProt Q9H1K0), the log2 fold change was 0.035 (inactive).

Consider RAPGEF2, A0A2R8YGD3, for which the log2 fold change was 0.2 (inactive).

For RBBP7 (UniProt Q16576), the log2 fold change is -0.091 (inactive).

Consider S100A11 (UniProt P31949), for which the log2 fold change is 0.106 (inactive).

RPN2 (UniProt P04844): the log2 fold change is 0.118 (inactive).

RXRB isoform 3 (UniProt P28702): the log2 fold change was -0.757 (active).
